Assay results published in PubChem BioAssay (NCATS).
Results filed as inconclusive are left out. Calls of active or inactive are those of the source. Calls follow the shape of the dose curve; as a rule, active = well fitted curve in the direction sought with a large enough effect; inconclusive = small, poorly fitted or top-dose-only effect, or another doubt; inactive = no such curve, though single readings can be large; an effect the other way counts as inactive or inconclusive.

Molecular target: Luciferin 4-monooxygenase (Photinus pyralis) (UniProt P08659)
Assay: Primary firefly luciferase (FLuc) qHTS assay for identification of artifact compounds. (AID 1845220); also: nearly all actives have a fitted effect of over 60% in size;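 as to activity change, negative = inhibition: plate controls were DMSO vehicle for no effect and no enzyme for full effect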
Settings: purified firefly luciferase, luminescence, 5 min; series mostly up to 54.1 µM; activity change, negative = inhibition: at the top concentration
Summary of the method: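 FLuc 10 nM; luciferin 10 uM; ATP 10 uM; Tris-acetate pH 7.6, Mg-acetate 10 mM; 15 min RT preincubation; 5 min reaction; luminescence.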
Potency is read from the fitted curve at half-maximal effect.

| Compound | Potency | activity change, negative = inhibition | outcome |
| --- | --- | --- | --- |
| CO[C@H]1[C@H](O)[C@H](O[C@H]2CC[C@]3(C)C4CC[C@]5(C)[C@H](C6=CC(=O)OC6)CC[C@]5(O)C4CC[C@@H]3C2)O[C@@H](C)[C@@H]1O (stereo partly specified) | 7.38 µM (active) |  |  |
| Cc1cn(C[C@H](N)C(=O)O)c(=O)n(Cc2cc(-c3ccccc3)sc2C(=O)O)c1=O |  | 0.0772% (inactive) |  |
| COC(=O)N1CCN(C(=O)Cc2ccc(Cl)c(Cl)c2)[C@@H](CN2CCCC2)C1 |  | 2.48% (inactive) |  |
| COC(=O)C12C(=O)C(C)(O)C(=O)C1(C)C(C)=CC1C34CCC(OC3=O)C(C)(CO)C4CCC12C (stereo unspecified) |  | 3.71% [at 25.7 µM] (inactive) |  |
| C=C(CO)C(=O)O[C@H]1C/C(C)=C/CC/C(CO)=C/[C@H]2OC(=O)C(=C)[C@H]12 |  |  | inactive |
| COC1=CC(=O)O[C@@H](CCc2ccccc2)C1 |  |  | inactive |
| CC(=O)OC1CC(O)C2(C)C(CC(OC(C)=O)C3(C)C2CCC2(C)C(c4ccoc4)C(=O)C4OC423)C1(C)C (stereo unspecified) |  | 3.41% [at 25.7 µM] (inactive) |  |
| C[C@H](NC(=O)Cc1cc(F)cc(F)c1)C(=O)N[C@@H]1N=C(c2ccccc2)c2ccccc2N(C)C1=O |  | -8.98% (inactive) |  |
| O=C(O)c1ccnc2cc(C(OCCN3CCCCC3)c3ccccc3Cl)[nH]c12 (stereo unspecified) |  |  | inactive |
| CCN1CC2(COC)C3[C@@H](OC)C4C1C3(C1C[C@]3(O)[C@H](OC(=O)c5ccccc5)C1[C@]4(OC(C)=O)[C@@H](O)[C@@H]3OC)[C@H](OC)C[C@H]2O (stereo partly specified) |  | 2.26% (inactive) |  |
| CN1[C@H]2C[C@H](OC(=O)[C@H](CO)c3ccccc3)C[C@@H]1[C@@H](O)C2 |  |  | inactive |
| CN1C(=O)N(c2ccc(C#N)c(C(F)(F)F)c2)C(=O)[C@]1(CO)c1ccccc1 |  |  | inactive |
| COc1cc(CCNCc2ccccc2O)c(OC)cc1C#N |  |  | inactive |
| C1=C2CCCN[C@H]2[C@@H]2C[C@H]1[C@H]1CCCCN1C2 |  |  | inactive |
| CCCCCOc1cc2c(cc1-c1cc(/C=C/C(=O)O)ccc1O)C(C)(C)CCC2(C)C |  |  | inactive |
| C[C@H]1O[C@@H](O[C@H]2C[C@@H](O)[C@]3(CO)C4C(CC[C@]3(O)C2)[C@@]2(O)CC[C@H](C3=CC(=O)OC3)[C@@]2(C)C[C@H]4O)[C@@H](O)[C@@H](O)[C@H]1O (stereo partly specified) |  | 1.12% [at 25.7 µM] (inactive) |  |
| COC1CC(OC2CCC3(C=O)C(CCC4C3CCC3(C)C(C5=CC(=O)OC5)CCC43O)C2)OC(C)C1OC1OC(CO)C(O)C(O)C1O (stereo unspecified) |  | 1.07% [at 25.7 µM] (inactive) |  |
| N#CC(OC1OC(COC2OC(CO)C(O)C(O)C2O)C(O)C(O)C1O)c1ccccc1 (stereo unspecified) |  | 0.0532% [at 25.7 µM] (inactive) |  |
| CCc1c(C(=O)C(N)=O)c2c(OCC(=O)OC)cccc2n1Cc1ccccc1 |  |  | inactive |
| COc1cc(C)[nH]c(=O)c1CNC(=O)c1c(C)n([C@H](C)C2CCOCC2)c2ccccc12 |  | 0.352% (inactive) |  |
| CC(C)=C1CC[C@]23CO[C@H](C2)[C@@](O)(C(=O)O)CCC13 (stereo partly specified) |  | -3.97% (inactive) |  |
| C=CC(C)(O)CC/C=C(\C)C(=O)O[C@H]1[C@H](O)[C@@H](CO)O[C@@H](OC(=O)[C@]23CCC(C)(C)CC2C2=CCC4[C@@]5(C)CC[C@H](O[C@@H]6O[C@H](CO[C@@H]7OC[C@H](O)[C@H](O)[C@H]7O[C@@H]7OC[C@@H](O)[C@H](O)[C@H]7O)[C@@H](O)[C@H](O)[C@H]6O)C(C)(C)C5CC[C@@]4(C)[C@]2(C)CC3)[C@@H]1OC1OC(C)C(O[C@@H]2OC[C@@H](O)[C@H](O[C@@H]3OC[C@@H](O)[C@H](O)[C@H]3O)[C@H]2O)C(O)C1O (stereo partly specified) |  |  | inactive [at 11.6 µM] |
| C[C@]12CC[C@H]3[C@@H]([C@H](O)CC4=CC(=O)CC[C@@]43C)[C@@H]1CC[C@@H]2O |  | -1.13% (inactive) |  |
| CCOc1ccccc1-n1c(C(C)N2CCN(C(=O)COc3ccc(Cl)cc3)CC2)nc2ccccc2c1=O (stereo unspecified) |  |  | inactive |
| C=C1[C@@H]2CC[C@@]3(C)[C@H](c4ccoc4)OC(=O)C[C@]13O[C@H]1CC(=O)C(C)(C)[C@H](C(OC(C)=O)C(=O)OC)[C@]12C (stereo partly specified) |  | 1.19% [at 25.7 µM] (inactive) |  |
| CN1[C@@H]2CC[C@H]1CC(OC(=O)C1C=Nc3ccccc31)C2 (stereo partly specified) |  | 1.68% (inactive) |  |

System: not listed separately
Assay: Primary fluorescence-based thiol-reactive (MSTI) qHTS assay for identification of artifact compounds. (AID 1845221); also: nearly all actives have a fitted effect of over 65% in size;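 as to activity change, negative = thiol reactive: thiol-reactive compounds lower the probe fluorescence signal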
Settings: MSTI thiol-reactivity probe, 1 h; series mostly up to 53.8 µM; activity change, negative = thiol reactive: at the top concentration
Summary of the method: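 Thiol-reactive compounds detected by quenching of 4 uM MSTI fluorescence (525/598 nm) after 1 h room-temperature dark incubation in PBS pH 7.4, 2% DMSO. qHTS titration; percent inhibition Hill-fitted against Acetyl-MSTI/MSTI controls.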

| Compound | activity change, negative = thiol reactive | Potency |
| --- | --- | --- |
| CO[C@@H]1[C@H](O)[C@@H](O[C@@H]2C[C@H]3CC[C@@H]4C(CC[C@]5(C)[C@@H](C6=CC(=O)OC6)CC[C@]45O)[C@@]3(C)[C@H](O)C2)O[C@H](C)[C@@H]1O[C@@H]1O[C@H](CO)[C@@H](O)[C@H](O)[C@H]1O (stereo partly specified) | -1.98% [at 25.6 µM] (inactive) |  |
| C=C(C)[C@H]1O[C@H]2CC[C@@]3(C)[C@@](O)(CC[C@H]4[C@@H]5OC(C)(C)[C@H]6C[C@@H]7C(=C)Cc8c(Cl)cc9[nH]c(c5c9c8[C@@]76O)[C@@]43C)[C@]23O[C@@H]3[C@H]1O |  | 6.3 µM (active) |
| CC(C)(C)c1cc(C(C)(C)C)c2c(c1)C(O)(C(F)(F)F)C(=O)O2 (stereo unspecified) |  | 9.47 µM (active) |
| CCCN1CCO[C@H]2c3cc(O)ccc3OC[C@@H]21 | -12% (inactive) |  |
| COC(=O)C1(C)CCC(O)C2(C)c3c(O)cc(C(C)C)cc3C(O)C(OC(C)=O)C12 (stereo unspecified) | 22.1% [at 25.6 µM] (inactive) |  |
| CCN1C[C@]2(OC(=O)c3ccccc3NC(C)=O)CC[C@H](OC)[C@@]34[C@@H]2C[C@@H]([C@@H]13)[C@@]1(O)C[C@H](OC)[C@H]2C[C@@H]4[C@]1(O)[C@H]2OC | 13.6% (inactive) |  |
| CCN1C[C@]2(COC(=O)c3ccccc3N3C(=O)C[C@H](C)C3=O)CC[C@H](OC)[C@@]34[C@@H]5C[C@H]6[C@H](OC)[C@@H]5[C@](O)(C[C@@H]6OC)[C@](O)([C@@H](OC)[C@H]23)[C@@H]14 | 20.5% (inactive) |  |
| C=C[C@H]1[C@H](O[C@@H]2O[C@H](CO)[C@@H](O)[C@H](O)[C@H]2O)OC=C2C(=O)OCC[C@H]21 | -13.7% (inactive) |  |
| COC1CC(OC2CCC3(C)C(=CCC4C3CCC3(C)C(C(C)OC5OC(COC6OC(CO)C(O)C(O)C6O)C(O)C(O)C5O)CCC43O)C2)OC(C)C1OC1OC(C)C(O)C(OC)C1O (stereo unspecified) | 0.542% [at 11.5 µM] (inactive) |  |
| CO[C@H]1[C@H](O)[C@H](O[C@H]2CC[C@]3(C)C4CC[C@]5(C)[C@H](C6=CC(=O)OC6)CC[C@]5(O)C4CC[C@@H]3C2)O[C@@H](C)[C@@H]1O (stereo partly specified) | 18.3% [at 25.6 µM] (inactive) |  |
| Cc1cn(C[C@H](N)C(=O)O)c(=O)n(Cc2cc(-c3ccccc3)sc2C(=O)O)c1=O | -10.4% (inactive) |  |
| COC(=O)N1CCN(C(=O)Cc2ccc(Cl)c(Cl)c2)[C@@H](CN2CCCC2)C1 | 16.2% (inactive) |  |
| COC(=O)C12C(=O)C(C)(O)C(=O)C1(C)C(C)=CC1C34CCC(OC3=O)C(C)(CO)C4CCC12C (stereo unspecified) |  | 2.6 µM (active) |
| C=C(CO)C(=O)O[C@H]1C/C(C)=C/CC/C(CO)=C/[C@H]2OC(=O)C(=C)[C@H]12 | 26.6% (inactive) |  |
| COC1=CC(=O)O[C@@H](CCc2ccccc2)C1 | 25.2% (inactive) |  |
| CC(=O)OC1CC(O)C2(C)C(CC(OC(C)=O)C3(C)C2CCC2(C)C(c4ccoc4)C(=O)C4OC423)C1(C)C (stereo unspecified) | 37.5% [at 25.6 µM] (inactive) |  |
| C[C@H](NC(=O)Cc1cc(F)cc(F)c1)C(=O)N[C@@H]1N=C(c2ccccc2)c2ccccc2N(C)C1=O | 112% (inactive) |  |
| O=C(O)c1ccnc2cc(C(OCCN3CCCCC3)c3ccccc3Cl)[nH]c12 (stereo unspecified) | 54.3% (inactive) |  |

| Compound | activity change, negative = thiol reactive | Potency |
| --- | --- | --- |
| CCN1CC2(COC)C3[C@@H](OC)C4C1C3(C1C[C@]3(O)[C@H](OC(=O)c5ccccc5)C1[C@]4(OC(C)=O)[C@@H](O)[C@@H]3OC)[C@H](OC)C[C@H]2O (stereo partly specified) | 36.5% (inactive) |  |
| CN1[C@H]2C[C@H](OC(=O)[C@H](CO)c3ccccc3)C[C@@H]1[C@@H](O)C2 | -4.13% (inactive) |  |
| CN1C(=O)N(c2ccc(C#N)c(C(F)(F)F)c2)C(=O)[C@]1(CO)c1ccccc1 | 118% (inactive) |  |
| COc1cc(CCNCc2ccccc2O)c(OC)cc1C#N | 17.9% (inactive) |  |
| C1=C2CCCN[C@H]2[C@@H]2C[C@H]1[C@H]1CCCCN1C2 | -16.6% (inactive) |  |
| CCCCCOc1cc2c(cc1-c1cc(/C=C/C(=O)O)ccc1O)C(C)(C)CCC2(C)C | 46.9% (inactive) |  |
| C[C@H]1O[C@@H](O[C@H]2C[C@@H](O)[C@]3(CO)C4C(CC[C@]3(O)C2)[C@@]2(O)CC[C@H](C3=CC(=O)OC3)[C@@]2(C)C[C@H]4O)[C@@H](O)[C@@H](O)[C@H]1O (stereo partly specified) | -10.9% [at 25.6 µM] (inactive) |  |
| COC1CC(OC2CCC3(C=O)C(CCC4C3CCC3(C)C(C5=CC(=O)OC5)CCC43O)C2)OC(C)C1OC1OC(CO)C(O)C(O)C1O (stereo unspecified) | -10.7% [at 25.6 µM] (inactive) |  |
| N#CC(OC1OC(COC2OC(CO)C(O)C(O)C2O)C(O)C(O)C1O)c1ccccc1 (stereo unspecified) | 9.09% [at 25.6 µM] (inactive) |  |
| CCc1c(C(=O)C(N)=O)c2c(OCC(=O)OC)cccc2n1Cc1ccccc1 | 37.1% (inactive) |  |
| COc1cc(C)[nH]c(=O)c1CNC(=O)c1c(C)n([C@H](C)C2CCOCC2)c2ccccc12 | 25.1% (inactive) |  |
| CC(C)=C1CC[C@]23CO[C@H](C2)[C@@](O)(C(=O)O)CCC13 (stereo partly specified) | -14.2% (inactive) |  |
| C=CC(C)(O)CC/C=C(\C)C(=O)O[C@H]1[C@H](O)[C@@H](CO)O[C@@H](OC(=O)[C@]23CCC(C)(C)CC2C2=CCC4[C@@]5(C)CC[C@H](O[C@@H]6O[C@H](CO[C@@H]7OC[C@H](O)[C@H](O)[C@H]7O[C@@H]7OC[C@@H](O)[C@H](O)[C@H]7O)[C@@H](O)[C@H](O)[C@H]6O)C(C)(C)C5CC[C@@]4(C)[C@]2(C)CC3)[C@@H]1OC1OC(C)C(O[C@@H]2OC[C@@H](O)[C@H](O[C@@H]3OC[C@@H](O)[C@H](O)[C@H]3O)[C@H]2O)C(O)C1O (stereo partly specified) | 28.2% [at 11.5 µM] (inactive) |  |
| C[C@]12CC[C@H]3[C@@H]([C@H](O)CC4=CC(=O)CC[C@@]43C)[C@@H]1CC[C@@H]2O | 26.9% (inactive) |  |
| CCOc1ccccc1-n1c(C(C)N2CCN(C(=O)COc3ccc(Cl)cc3)CC2)nc2ccccc2c1=O (stereo unspecified) | -2.07% (inactive) |  |
| C=C1[C@@H]2CC[C@@]3(C)[C@H](c4ccoc4)OC(=O)C[C@]13O[C@H]1CC(=O)C(C)(C)[C@H](C(OC(C)=O)C(=O)OC)[C@]12C (stereo partly specified) | 61.1% [at 25.6 µM] (inactive) |  |
| CN1[C@@H]2CC[C@H]1CC(OC(=O)C1C=Nc3ccccc31)C2 (stereo partly specified) | 5.4% (inactive) |  |
